A selection: hits, their analogues and other compounds. The true share with any hit is near 2.5%.
Exocytosis inh: lytic granule exocytosis inhibition; TALL-104 LAMP-1 surface exposure, flow cytometry; cells stimulated with thapsigargin and PMA; inhibition, % at 10 µM; actives 0.66% (n = 360,000); AID 651702;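 active = inhibition above about 55%, limit read from the data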
ABCB6 inh MLPCN: blocks the human ABCB6 transporter | AID 602162 | K562-ABCB6 porphyrin accumulation, flow cytometry, 1 h; stronger effect = lower value | actives 0.19% (n = 360,000) | fluorescence ratio to DMSO, % at 10 µM | Q9NP58;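 active = fluorescence ratio to DMSO below 75%, the collection mean minus 3 SD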;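 note: signal is porphyrin accumulated inside mitochondria; 100% equals median channel fluorescence of DMSO control wells; lower ratio means ABCB6 inhibition with less porphyrin fluorescence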
Target sequence (Q9NP58 whole entry, looked up): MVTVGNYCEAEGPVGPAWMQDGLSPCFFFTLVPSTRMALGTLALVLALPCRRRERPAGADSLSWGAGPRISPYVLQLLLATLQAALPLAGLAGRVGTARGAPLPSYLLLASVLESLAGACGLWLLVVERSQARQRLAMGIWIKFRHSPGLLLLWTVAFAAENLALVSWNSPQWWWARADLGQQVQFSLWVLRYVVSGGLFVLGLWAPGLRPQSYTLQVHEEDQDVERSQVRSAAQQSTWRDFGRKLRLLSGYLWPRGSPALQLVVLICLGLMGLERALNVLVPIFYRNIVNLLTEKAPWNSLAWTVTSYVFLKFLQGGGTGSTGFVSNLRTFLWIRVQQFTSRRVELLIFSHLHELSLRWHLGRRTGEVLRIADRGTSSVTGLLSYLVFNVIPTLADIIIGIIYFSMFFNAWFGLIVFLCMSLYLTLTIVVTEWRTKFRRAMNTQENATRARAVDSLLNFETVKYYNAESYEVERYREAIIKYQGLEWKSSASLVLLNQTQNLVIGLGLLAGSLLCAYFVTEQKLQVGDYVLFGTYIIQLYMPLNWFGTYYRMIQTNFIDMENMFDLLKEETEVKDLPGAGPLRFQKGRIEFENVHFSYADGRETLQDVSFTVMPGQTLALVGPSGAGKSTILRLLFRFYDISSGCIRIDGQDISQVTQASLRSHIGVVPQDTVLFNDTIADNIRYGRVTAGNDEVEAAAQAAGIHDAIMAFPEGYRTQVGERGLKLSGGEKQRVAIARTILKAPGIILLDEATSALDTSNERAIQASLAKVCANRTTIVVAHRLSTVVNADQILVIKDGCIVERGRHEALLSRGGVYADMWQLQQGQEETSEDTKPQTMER
rCAG binder-1: molecules binding r(CAG) RNA repeats; r(CAG) RNA repeat, TO-PRO-1 dye displacement fluorescence; inhibition, % at 3 µM; actives 1.3% (n = 370,000);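 active = inhibition above the plate cutoff, the mean of all test compounds on that plate plus 3 SD, cut at about 35% in these data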;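 note: 0% = DMSO alone and 100% = 100 µM mitoxantrone as full dye displacement; higher means more dye released from RNA so lower well fluorescence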
PG9 binder: PG9 antibody binding by small molecule | TR-FRET gp120-PG9 antibody binding | inhibition, % at 6.7 µM | actives 0.43% (n = 360,000) | AID 624416; in the data active = inhibition above about 8.5%
rCAG binder conf: r(CAG) RNA repeat binding, confirmation; inhibition, % at 3 µM; actives 70% (n = 4,300); shares compounds with rCAG binder-1; TO-PRO-1 dye displacement fluorescence;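 active = inhibition above a per-plate cutoff, the mean inhibition of sample wells plus 3 SD, cut at about 35% in these data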;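 note: loss of TO-PRO-1 fluorescence as compound displaces dye from 1x1 AA loop RNA; 0% = DMSO only wells and 100% = 100 µM mitoxantrone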
dCAG dye counter: disrupts DNA CAG TO-PRO-1 complex, flagging rCAG hits; shares compounds with rCAG binder-1; d(CAG) DNA oligo TO-PRO-1 dye displacement, fluorescence; inhibition, % at 3 µM; actives 94% (n = 4,300); AID 652068;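 active = inhibition above its plate's cutoff, the mean test-well inhibition plus 3 SD, cut at about 4.8% in these data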;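 note: 0% = DNA dye mix with DMSO and 100% = 100 µM mitoxantrone; hits displace the dye from DNA and so lower well fluorescence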
dCAG dye DR: disrupts DNA CAG TO-PRO-1 complex in dose response. shares compounds with rCAG binder-1. IC50, µM. DNA CAG/GTC duplex TO-PRO-1 dye displacement fluorescence. actives 20% (n = 250). AID 686960; in the data active = IC50 below about 10 µM
dCAG TOPRO ctr: counter-screen for rCAG binders: DNA CAG TO-PRO-1 complex inhibitors, late stage; AID 720649; actives 80% (n = 30); d(CAG) DNA duplex TO-PRO-1 dye displacement, fluorescence; IC50, µM; shares compounds with rCAG binder-1
rCAG binder-2: binds r(CAG) RNA repeats in late stage dose response; actives 100% (n = 30); shares compounds with rCAG binder-1; r(CAG) RNA TO-PRO-1 dye displacement, fluorescence; IC50, µM
* hit, by the source's call; i = inactive; · = not tested or not shown. Unless noted, the rule behind the calls is not given here.

SMILES	Exocytosis inh	ABCB6 inh MLPCN	rCAG binder-1	PG9 binder	rCAG binder conf	dCAG dye counter	others
CC(C)(C)OC(=O)N1CCC(c2cc(=O)n3[nH]cc(C(=O)NC4CCCC4)c3n2)CC1	-7	106	55*	2	48*	13*
Cc1sc2c(c1C)C(O)=C(C(=O)Nc1ccccc1)S(=O)(=O)N2C	-3	99	43*	-2	27	6.9*
CCn1c(C(C#N)/C(=N\S(=O)(=O)c2cccs2)c2ccccc2)nc2ccccc21 (stereo unspecified)	-7	108	37*	-1	32	7.8*
COc1ccccc1OCC(=O)Nc1ccc(S(=O)(=O)Nc2cc(C)on2)cc1	-4	98	22	0	·	·
O=C(CSc1ccsc1[N+](=O)[O-])Nc1cc(F)ccc1F	0	106	38*	1	15	11*
CCc1ccc(/C=C/C(=O)c2cc(Br)ccc(=O)c2O)cc1	15	108	46*	-1	54*	25*
CN1Cc2nnn(CC3CCCCC3)c2-c2ccccc2S1(=O)=O	·	·	-1	·	·	·
Cc1cc(C=C2C(=O)c3ccccc3C2=O)c(C)n1-c1cccc(C(=O)O)c1	-1	101	56*	-1	51*	15*
OC(c1ccccc1)(c1ccccc1)C1CCN(CCCNc2cccc(OC(F)(F)F)c2)CC1	·	·	2	·	·	·
COC(=O)[C@]12C[C@H](CC(=O)N3CCCC3)C(=O)N(Cc3ccco3)C1=C[C@H](C1CCCC1)O[C@@H]2C	·	·	-3	·	·	·
CC(/C=C1\SC(=S)N(CCC(=O)Nc2ccc(O)cc2)C1=O)=C\c1ccccc1	2	98	19	-1	·	·
C[C@H]1CN([C@@H](C)CO)C(=O)CCCn2cc(nn2)CO[C@@H]1CN(C)C(=O)Nc1ccc2c(c1)OCO2	-4	94	-1	-1	·	·
O=C(Nc1cccc(Br)c1)c1ccc2nc(N3C(=O)CCC3=O)sc2c1	17	102	44*	1	27	9.7*
CCn1c(-c2cccs2)nc2ccccc21	-2	96	0	0	·	·
CCOC(=O)CC(=O)CSc1nc2c(sc(=S)n2-c2ccccc2)c(=O)[nH]1	1	100	41*	-1	21	5.8*
NC(=O)c1sc(-c2ccsc2)cc1NS(=O)(=O)c1ccc(C(F)(F)F)cc1	11	102	56*	-2	77*	30*	dCAG dye DR=7*;dCAG TOPRO ctr=4.4*;rCAG binder-2=1.5*
Cc1cc(/C=C2/SC(=S)N(c3cccc(Cl)c3)C2=O)c(C)n1-c1cccnc1	6	336	3	-1	·	·
Cn1nc(C(=O)NC2CCC(O)CC2)c2ccccc2c1=O (stereo unspecified)	4	100	0	-1	·	·
COc1cc(NS(=O)(=O)c2ccc(NC(=S)NC(=O)C3CCCC3)cc2)nc(OC)n1	0	101	45*	-4	33	10*
O=C1CC2c3ccccc3C1C1C(=O)N(Cc3ccccc3)C(=O)C21 (stereo unspecified)	0	97	-1	3	·	·
O=C1C(=Cc2ccco2)CCC1=Cc1ccco1	0	105	66*	3	78*	44*
C/C=C(/C)C(=O)O[C@@H]1Cc2c(ccc3ccc(=O)oc23)OC1(C)C	3	97	-3	2	·	·
COc1ccccc1/C=C1\SC(=S)N(CCC(=O)NNC(=O)c2ccccc2OC)C1=O	10	97	6	-1	·	·
N#CCCN(C(=O)COC(=O)c1cccc(S(=O)(=O)Nc2ccc([N+](=O)[O-])cc2)c1)c1ccccc1	0	94	77*	2	77*	35*
